Screens as filed in PubChem BioAssay.
An excerpt weighted towards active compounds, which were near 6.2% of everything screened.
RORgamma inh: qHTS for inhibitors of ROR gamma transcriptional activity; Nuclear receptor ROR-gamma (Mus musculus), P51450; Drosophila S2 Gal4-RORgamma UAS-luciferase reporter, 20 h; Potency, µM (highest dose often 53.6 µM), actives largely listed as inhibitors; 5.4% of 310,000 active; AID 2551, 2010; further: nearly all actives have a fitted effect of over 60% in size
Target sequence (P51450 whole entry, looked up, the tested form may be a part): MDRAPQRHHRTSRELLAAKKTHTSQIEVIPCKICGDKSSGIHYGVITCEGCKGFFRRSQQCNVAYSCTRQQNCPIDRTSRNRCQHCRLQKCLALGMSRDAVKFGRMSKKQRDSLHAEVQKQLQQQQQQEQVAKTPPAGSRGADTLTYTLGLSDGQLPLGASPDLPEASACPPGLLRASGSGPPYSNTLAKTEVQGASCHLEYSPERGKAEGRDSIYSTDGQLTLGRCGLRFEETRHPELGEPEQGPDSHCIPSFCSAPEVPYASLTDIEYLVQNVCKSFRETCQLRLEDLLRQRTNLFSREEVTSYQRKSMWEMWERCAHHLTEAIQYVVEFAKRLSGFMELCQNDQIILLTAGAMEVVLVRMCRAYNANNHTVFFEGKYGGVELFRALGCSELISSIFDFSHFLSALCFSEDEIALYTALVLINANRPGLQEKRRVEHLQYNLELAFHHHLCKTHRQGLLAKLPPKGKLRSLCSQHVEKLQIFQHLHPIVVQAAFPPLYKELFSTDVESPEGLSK
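Drosophila Schneider cells stably carrying a metallothionein-driven Gal4 DBD–ROR gamma fusion and a UAS-Photinus luciferase reporter were exposed to compound for 1 hr, then induced with copper sulfate (700 uM final) for 20 hr at ambient temperature before luminescence reading.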
KinaseGlo FLuc: Counterscreen for Luciferase (Kinase-Glo TM) Inhibition; AID 1379, 2008; Potency, µM (highest dose often 38.3 µM), hits mostly inhibitors; 0.28% of 200,000 active; Luciferin 4-monooxygenase (Photuris pensylvanica), Q27757; Kinase-Glo luciferase, ATP luminescence, 8 min; further: nearly all actives have a fitted effect of over 60% in size
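Recombinant Kinase-Glo luciferase, 10 uM ATP (linear range), luciferin; imidazole pH 7.2 / KCl / MgCl2 / Tween / BSA buffer; 8 min RT; luminescence.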
VP16 counter: VP16 counterscreen qHTS for inhibitors of ROR gamma transcriptional activity | Drosophila S2 Gal4-VP16 UAS-luciferase, luminescence, 20 h | Potency, µM (titrated, usually from 53.6 µM), hits mostly inhibitors | 3.5% of 310,000 active;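 further: Gal4-VP16 expression switched on by copper sulfate through the metallothionein promoter; nearly all actives have a fitted effect of over 50% in size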
Each line names hits and unclear results; the compound was inactive in the other large screens. The call rests on the fitted dose curve; in most records, active means well fitted curve in the direction sought with a large enough effect; inconclusive means small, poorly fitted or top-dose-only effect, or another doubt; inactive means no such curve, though single readings can be large; an effect the other way counts as inactive or inconclusive.

Cc1ccc(NC(=O)Cn2cc([N+](=O)[O-])nc2C)cc1C	none (no result: KinaseGlo FLuc)
COC(=O)c1ccc(OCC(O)CN2CCOCC2)cc1 (stereo not given)	none (no result: KinaseGlo FLuc)
O=c1[nH]cc(N=Cc2cc([N+](=O)[O-])ccc2O)c(=O)[nH]1	none (no result: KinaseGlo FLuc)
COCCN(CCOC)S(=O)(=O)c1ccc(C(=O)Nc2nnc(C)o2)cc1	RORgamma inh 10µM, VP16 counter inconclusive
O=C(CCCSc1nnc(Nc2ccccc2F)s1)N1CCOCC1	none
COCCn1c(SCc2ccc(C(=O)OC)o2)nnc1-c1c[nH]c2ccccc12	none
Oc1ccccc1/C=N/Nc1nc2ccccc2o1	RORgamma inh 0.5µM, VP16 counter 4µM (no result: KinaseGlo FLuc)
c1csc(CNc2ccnc(-c3ccc4c(c3)OCO4)n2)c1	none (no result: KinaseGlo FLuc)
CC(C)(C)NC(=O)CSc1nc2ccc(NC(=O)CSc3nnnn3Cc3ccccc3)cc2s1	VP16 counter 11.2µM
O=C(NNC(=O)c1ccccc1C(=O)O)c1ccc(O)cc1	RORgamma inh 0.316µM, VP16 counter inconclusive
COc1ccc2c(C)nc(N/C(N)=N/S(=O)(=O)c3ccc(C)cc3)nc2c1	none
COc1ccc(Cl)cc1NC(=O)Nc1cn(C)nc1C	VP16 counter inconclusive (no result: KinaseGlo FLuc)
COc1ccc(CC2(C)OC(c3ccc([N+](=O)[O-])cc3)=NN2C(C)=O)cc1 (stereo not given)	none (no result: KinaseGlo FLuc)
Cn1c(SCC(=O)c2ccccc2)nnc1-c1ccc(O)cc1	VP16 counter 11.2µM
N/C(CN1CCCC1=O)=N\OC(=O)c1ccccc1Cl	RORgamma inh inconclusive, VP16 counter inconclusive
CC1Sc2ccc(S(=O)(=O)CCC(=O)NCc3cccs3)cc2NC1=O (stereo not given)	none (no result: KinaseGlo FLuc)
Cc1ccccc1C(=O)O/N=C(\N)c1ccc([N+](=O)[O-])cc1	VP16 counter inconclusive (no result: KinaseGlo FLuc)
CCCCC/C=C\C\C=C/C=C/C=C/[C@@H](SCC(NC(=O)CCC(N)C(=O)O)C(=O)NCC(=O)O)[C@@H](O)CCCC(=O)O (stereo not given in full)	none
C=CCN1CCN(c2nc3ccccc3nc2C#N)CC1	none
CCCCOC(=S)NC(=O)c1sc2ccccc2c1Cl	RORgamma inh 5.6µM, VP16 counter inconclusive
NNc1nc2c(F)cccc2s1	RORgamma inh 16µM, VP16 counter inconclusive
Cc1nc2ccc(NC(=O)CCS(=O)(=O)c3ccccc3)cc2s1	VP16 counter inconclusive
CCn1c(SCc2ccccc2Cl)nc2ccccc21	RORgamma inh 10µM
Cc1cc(NC(=O)c2cccs2)ncc1NC(=O)c1cccc(F)c1	VP16 counter inconclusive
Cc1nc2cncnc2n(Cc2ccccc2)c1=O	none (no result: KinaseGlo FLuc)
CC1=NN(C(N)=S)C(=O)C1N=Nc1cccc(Cl)c1 (stereo not given)	RORgamma inh 0.794µM, VP16 counter 2µM (no result: KinaseGlo FLuc)
Cn1c(=Nc2ccc(N3CCOCC3)cc2)ccc2ccccc21	none
CC(C)C(C)C	none (no result: KinaseGlo FLuc)
c1ccc2c(c1)nc(NCc1ccc3c(c1)OCO3)n2CCN1CCOCC1	none
NC(=O)CCn1cnc2ccccc21	none (no result: KinaseGlo FLuc)
COc1ccc(C2C=C(c3ccc(Br)s3)Nc3ncnn32)cc1OC (stereo not given)	none
COC(=O)c1sc2nc(C)c([N+](=O)[O-])c(C)c2c1N	VP16 counter inconclusive
CCc1c(C)[nH]n(-c2nc(-c3ccccc3)cs2)c1=O	RORgamma inh inconclusive, VP16 counter inconclusive
Cc1ccc(C2=Nc3ccccc3N=C(c3ccc([N+](=O)[O-])cc3)C2)c(O)c1	VP16 counter inconclusive
COc1ccc2c(c1)CCC/C2=N\Nc1nc(C(=O)NN)cs1	RORgamma inh 3.55µM, VP16 counter 12.6µM (no result: KinaseGlo FLuc)
O=c1c2cc(N3CCOCC3)ccc2[nH]c(=S)n1CCN1CCCC1	none
CN(Cc1nc(-c2ccccc2)no1)C(=O)c1ccco1	none (no result: KinaseGlo FLuc)
CCc1ccc(NC(=S)N(Cc2ccccc2)Cc2ccccn2)cc1	RORgamma inh 0.316µM, VP16 counter inconclusive
CCn1c(SCc2ccccc2Cl)nc2nc3c(cc2c1=O)CCCC3	RORgamma inh 11.2µM, VP16 counter inconclusive
Nc1nc(-c2ccccc2)cn1N	RORgamma inh 3.2µM, VP16 counter 7.1µM
Cc1cccc(NC(=S)NNc2ncc(C(F)(F)F)cc2Cl)c1	RORgamma inh 15.8µM, VP16 counter 12.6µM
N#CCCn1cc(/C=N/NC(=O)c2ccncc2)c(-c2ccccc2)n1	none
O=c1c2nccnc2[nH]c(=S)n1Cc1ccccc1	RORgamma inh inconclusive
Fc1ccc(NC(=S)Nc2cccc3cnccc23)cc1	RORgamma inh inconclusive, VP16 counter inconclusive
O=C(CN1C(=O)C2CCCCC2C1=O)Nc1nc(-c2ccccn2)cs1 (stereo not given)	RORgamma inh inconclusive
CCn1c(C)c(C(C)=O)c(N2CCCC2)nc1=S	RORgamma inh 7.94µM (no result: KinaseGlo FLuc)
c1ccc2cc(CSCc3nc4ccccc4[nH]3)ccc2c1	RORgamma inh inconclusive, VP16 counter 11.2µM
CC1CN(C(=O)c2cccs2)CCN1C(=O)c1cccs1 (stereo not given)	none
CCN1C(=O)[C@H]2[C@H]3[C@H](O)[C@H](O)C/C(=N/OC)[C@@H]3CC[C@@H]2C1=O	none (no result: KinaseGlo FLuc)
CNC(=S)Nc1ccc(C(N)=O)cc1	none
O=C(CC1SC2=NCCN2C1=O)Nc1ccc(Br)cc1 (stereo not given)	none
COc1ccc(S(=O)(=O)NN(C)c2ncc(C(F)(F)F)cc2Cl)cc1	RORgamma inh 3.98µM, VP16 counter inconclusive
Cc1cccc([C@@H]2[C@@H]3C(=O)N(Cc4ccccc4)C(=O)[C@@H]3[C@]3(Cc4ccc(Cl)cc4)C(=O)N(c4cccc(Br)c4)C(=O)N23)c1	none (no result: KinaseGlo FLuc)
COc1ccc(NC(=O)Nc2ccccc2F)cc1	RORgamma inh inconclusive, KinaseGlo FLuc inconclusive
Oc1ccc(N=Nc2ccc3c(c2)OCCO3)c(O)c1	RORgamma inh 8.9µM, VP16 counter 10µM (no result: KinaseGlo FLuc)
CC(=O)NCCNc1ncnc2ccc(-c3ccccc3C)cc12	none (no result: KinaseGlo FLuc)
O=C(N/N=C/c1ccco1)C1CC1c1ccccc1 (stereo not given)	none
Cc1ccccc1NC(=O)c1cc(S(=O)(=O)N2CCOCC2)cn1C	none (no result: KinaseGlo FLuc)
C/C(=N\NC(=O)c1cc(-c2cccnc2)nc2ccccc12)c1ccc(O)cc1O	RORgamma inh 0.63µM, VP16 counter 0.56µM
Cn1c(=O)c(C(=S)NC(=O)C2CC2)c(N)n(Cc2ccccc2)c1=O	RORgamma inh 1.3µM, VP16 counter 1µM
CC(C)NC(=S)N(C)C1(c2ccccc2Cl)CCCCC1=O (stereo not given)	none
Cn1nnnc1NCc1cccc(Cl)c1Cl	none
CCOc1ccc(CC(=O)Nc2nccs2)cc1	none
CCOC(=O)c1c(NC(N)=O)sc(C)c1C	none (no result: VP16 counter)
COc1cc2nc(CN3CCC(C(O)(c4ccccc4)c4ccccc4)CC3)[nH]c(=O)c2cc1OC	none
CCNC(=S)N/N=C/c1ccc(C#N)cc1	RORgamma inh 7.08µM, VP16 counter 17.8µM
Cc1nn(Cc2noc(C(=O)NCc3ccc4c(c3)OCO4)n2)c(C)c1Br	none (no result: KinaseGlo FLuc)
CCN(CC)S(=O)(=O)c1ccc(/C(O)=C(\C#N)c2nc3ccccc3n2C)cc1	RORgamma inh 2.8µM, VP16 counter 5.6µM
Cc1sc2nc(CSc3ccccc3)nc(NCCN(C)C)c2c1C	none
O=C(NC(=S)Nc1ccccc1)c1ccc(Br)o1	RORgamma inh 3.2µM
COc1ccc(NC(=O)CC2C(=O)N(c3ccc(Cl)cc3)C(=S)N2NC(=O)c2cccc(F)c2)cc1 (stereo not given)	RORgamma inh 10µM, VP16 counter 17.8µM
Cc1nc2ccc(N=NC3=C(O)CC(C)(C)CC3=O)cc2s1	none
Clc1cccc(Cl)c1CO/N=C/c1c(-c2ccccc2)nc2n1CCS2	RORgamma inh 7.1µM
